According to the supplement of paper PMC7858590:

The molecules below were run on human monocyte-derived macrophages (polarized) (assay: cell shape (eccentricity) Z-score vs DMSO control; higher = more elongated, M2-like morphology). Settings: 5 µM; 24 h; macrophage state: M1-polarized (IFNg + TNFa), cytokines present during treatment.
Experimental: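 Primary-screen hits were rescreened on polarized hMDMs with the differentiating cytokines (IL-4 + IL-13 or IFNg + TNFa) kept in the medium during treatment with compound at 5 uM for 24 h. The eccentricity Z-score vs DMSO wells is averaged over experiments.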

| Compound | cell shape (Z-score) |
| --- | --- |
| COc1ccc(-c2cc(=O)c3c(O)cc(OC)c(OC)c3o2)c(OC)c1 | -4.83 |
| C#Cc1cccc(Nc2ncnc3cc(OCCOC)c(OCCOC)cc23)c1 | 11.8 |
| CCc1cnn2c(NCc3ccc[n+]([O-])c3)cc(N3CCCC[C@H]3CCO)nc12 | 8 |
| CC[C@H]1OC(=O)[C@H](C)[C@@H](O[C@H]2C[C@@](C)(OC)[C@@H](O)[C@H](C)O2)[C@H](C)[C@@H](O[C@@H]2O[C@H](C)C[C@H](N(C)C)[C@H]2O)[C@](C)(O)C[C@@H](C)C(=O)[C@H](C)[C@@H](O)[C@]1(C)O | -5.37 |
| O=C(CCCCCCC(=O)Nc1ccccc1)NO | -0.801 |
| NC(=O)Nc1sc(-c2ccc(F)cc2)cc1C(N)=O | 7.48 |
| Cc1cc(O)cc(=O)o1 | 7.71 |
| CC(NCCC(c1ccccc1)c1ccccc1)c1ccccc1 (centres undefined) | -8.8 |

Same assay, conditions: 5 µM; 24 h; macrophage state: M2-polarized (IL-4 + IL-13), cytokines present during treatment

| Compound | cell shape (Z-score) |
| --- | --- |
| C#CC1(OCC(O)CN2CCN(c3cccc(C(F)(F)F)c3)CC2)CCCCC1 (centres undefined) | 3.74 |
| CC(=O)N[C@@H](C(=O)O[C@H]1CCC(C)(C)[C@@H]2CCC3=C(COC3=O)[C@@]12C)C(C)C | -0.761 |
| COc1ccc(/C=C/C(=O)O)cc1OC | 1.19 |
| O=C(O)Cc1nn(Cc2ccc(Br)cc2F)c(=O)c2ccccc12 | -1.61 |
| O=C1c2ccccc2C(Cc2ccnc(F)c2)(Cc2ccnc(F)c2)c2ccccc21 | 1.79 |
| CC(Nc1nc(N2CCCC2)nc2ccccc12)c1ccccc1 (centres undefined) | -11.8 |
| C=C1C(=O)OC2CC3(C)CCC=C(CO)C3CC12 (centres undefined) | -5.59 |
| CCCc1c(OCC(O)COc2ccc3c(=O)cc(C(=O)O)oc3c2CCC)ccc(C(C)=O)c1O (centres undefined) | -2.27 |
| C=C1C(=O)O[C@H]2[C@H]1CC/C(C)=C/CC[C@@]1(C)O[C@@H]21 [Parthenolide] | -1.29 |
| CC(CCCCC(=O)Nc1ccc(C(F)(F)F)cc1)NCCc1cnc[nH]1 (centres undefined) | -6.34 |
| O=C(O)CN1C(=O)c2cccc3cccc(c23)C1=O | 9.63 |
